# In publication PMC9911399, “Two distinct binding modes provide the RNA-binding protein RbFox with extraordinary sequence specificity”:
# Positions count from the first letter of the chain named. The full ranking holds about 16,000 sequences; the median of “ka relative to ugcaugu” is about 0.096, and the highest 2% start at about 0.35. Many of the other results were omitted from the sample, so the highest values are more common in it than they were.
# T1: RBFOX1 RRM RbFoxmut (Fox-RRM*) (Homo sapiens, UniProt Q9NWB1 109-208, R118D;E147R;N151S;E152T)
# T1 sequence: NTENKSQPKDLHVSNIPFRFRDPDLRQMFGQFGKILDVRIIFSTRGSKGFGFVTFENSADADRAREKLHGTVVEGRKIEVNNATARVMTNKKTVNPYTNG
# B1: UCGUUCG (DNA:RNA)
# RNA: GGGAGACCGGAAUUCAGAUUGUCCUCGUUCGUUAAAUCCCGUCGUAGCCACCA
# DNA 1: CAATCTGAATTCCGGTCTCCC
# DNA 2: TGGTGGCTACGACGGGATT
# B2: AGCCUAC (DNA:RNA)
# RNA: B1 RNA with U25A, C26G, G27C, U28C, C30A, G31C
# DNA 1: CAATCTGAATTCCGGTCTCCC
# DNA 2: TGGTGGCTACGACGGGATT
# B3: CCUGUCC (DNA:RNA)
# RNA: B1 RNA with U25C, G27U, U28G, G31C
# DNA 1: CAATCTGAATTCCGGTCTCCC
# DNA 2: TGGTGGCTACGACGGGATT
# B4: GAUUAGG (DNA:RNA)
# RNA: B1 RNA with U25G, C26A, G27U, U29A, C30G
# DNA 1: CAATCTGAATTCCGGTCTCCC
# DNA 2: TGGTGGCTACGACGGGATT
# B5: CGCAGCG (DNA:RNA)
# RNA: B1 RNA with U25C, C26G, G27C, U28A, U29G
# DNA 1: CAATCTGAATTCCGGTCTCCC
# DNA 2: TGGTGGCTACGACGGGATT
# B6: AUUUGCC (DNA:RNA)
# RNA: B1 RNA with U25A, C26U, G27U, U29G, G31C
# DNA 1: CAATCTGAATTCCGGTCTCCC
# DNA 2: TGGTGGCTACGACGGGATT
# B7: UGUAGCC (DNA:RNA)
# RNA: B1 RNA with C26G, G27U, U28A, U29G, G31C
# DNA 1: CAATCTGAATTCCGGTCTCCC
# DNA 2: TGGTGGCTACGACGGGATT
# B8: AUUGCCU (DNA:RNA)
# RNA: B1 RNA with U25A, C26U, G27U, U28G, U29C, G31U
# DNA 1: CAATCTGAATTCCGGTCTCCC
# DNA 2: TGGTGGCTACGACGGGATT
# B9: UGUGGCC (DNA:RNA)
# RNA: B1 RNA with C26G, G27U, U28G, U29G, G31C
# DNA 1: CAATCTGAATTCCGGTCTCCC
# DNA 2: TGGTGGCTACGACGGGATT
# B10: UGGCCUC (DNA:RNA)
# RNA: B1 RNA with C26G, U28C, U29C, C30U, G31C
# DNA 1: CAATCTGAATTCCGGTCTCCC
# DNA 2: TGGTGGCTACGACGGGATT
# B11: UGCCUUG (DNA:RNA)
# RNA: B1 RNA with C26G, G27C, U28C, C30U
# DNA 1: CAATCTGAATTCCGGTCTCCC
# DNA 2: TGGTGGCTACGACGGGATT
# B12: UGCCUCC (DNA:RNA)
# RNA: B1 RNA with C26G, G27C, U28C, G31C
# DNA 1: CAATCTGAATTCCGGTCTCCC
# DNA 2: TGGTGGCTACGACGGGATT
# B13: UGGCCUG (DNA:RNA)
# RNA: B1 RNA with C26G, U28C, U29C, C30U
# DNA 1: CAATCTGAATTCCGGTCTCCC
# DNA 2: TGGTGGCTACGACGGGATT
# B14: UGUUGCC (DNA:RNA)
# RNA: B1 RNA with C26G, G27U, U29G, G31C
# DNA 1: CAATCTGAATTCCGGTCTCCC
# DNA 2: TGGTGGCTACGACGGGATT
# B15: UGCUGCC (DNA:RNA)
# RNA: B1 RNA with C26G, G27C, U29G, G31C
# DNA 1: CAATCTGAATTCCGGTCTCCC
# DNA 2: TGGTGGCTACGACGGGATT
# B16: UUGCCUG (DNA:RNA)
# RNA: B1 RNA with C26U, U28C, U29C, C30U
# DNA 1: CAATCTGAATTCCGGTCTCCC
# DNA 2: TGGTGGCTACGACGGGATT
# B17: CAUUGCC (DNA:RNA)
# RNA: B1 RNA with U25C, C26A, G27U, U29G, G31C
# DNA 1: CAATCTGAATTCCGGTCTCCC
# DNA 2: TGGTGGCTACGACGGGATT
# B18: AGACGGA (DNA:RNA)
# RNA: GGGAGACCGGAAUUCAGAUUGUCCAGACGGAUUAAAUCCCGUCGUAGCCACCA
# DNA 1: CAATCTGAATTCCGGTCTCCC
# DNA 2: TGGTGGCTACGACGGGATT
# B19: CACCGUU (DNA:RNA)
# RNA: B18 RNA with A25C, G26A, A27C, G30U, A31U
# DNA 1: CAATCTGAATTCCGGTCTCCC
# DNA 2: TGGTGGCTACGACGGGATT
# B20: GUGUCCA (DNA:RNA)
# RNA: B1 RNA with U25G, C26U, U29C, G31A
# DNA 1: CAATCTGAATTCCGGTCTCCC
# DNA 2: TGGTGGCTACGACGGGATT
# B21: CCCAAUU (DNA:RNA)
# RNA: B1 RNA with U25C, G27C, U28A, U29A, C30U, G31U
# DNA 1: CAATCTGAATTCCGGTCTCCC
# DNA 2: TGGTGGCTACGACGGGATT
# B22: GUAUUUG (DNA:RNA)
# RNA: B1 RNA with U25G, C26U, G27A, C30U
# DNA 1: CAATCTGAATTCCGGTCTCCC
# DNA 2: TGGTGGCTACGACGGGATT
# B23: CCUUCAG (DNA:RNA)
# RNA: B1 RNA with U25C, G27U, U29C, C30A
# DNA 1: CAATCTGAATTCCGGTCTCCC
# DNA 2: TGGTGGCTACGACGGGATT
# B24: UGUCGGU (DNA:RNA)
# RNA: B18 RNA with A25U, A27U, A31U
# DNA 1: CAATCTGAATTCCGGTCTCCC
# DNA 2: TGGTGGCTACGACGGGATT
# B25: ACGAACU (DNA:RNA)
# RNA: B1 RNA with U25A, U28A, U29A, G31U
# DNA 1: CAATCTGAATTCCGGTCTCCC
# DNA 2: TGGTGGCTACGACGGGATT
# B26: GUGUGCC (DNA:RNA)
# RNA: B1 RNA with U25G, C26U, U29G, G31C
# DNA 1: CAATCTGAATTCCGGTCTCCC
# DNA 2: TGGTGGCTACGACGGGATT
# B27: UGCUGGC (DNA:RNA)
# RNA: B18 RNA with A25U, A27C, C28U, A31C
# DNA 1: CAATCTGAATTCCGGTCTCCC
# DNA 2: TGGTGGCTACGACGGGATT
# B28: UUGUGCC (DNA:RNA)
# RNA: B1 RNA with C26U, U29G, G31C
# DNA 1: CAATCTGAATTCCGGTCTCCC
# DNA 2: TGGTGGCTACGACGGGATT
# B29: CCGUGCC (DNA:RNA)
# RNA: B1 RNA with U25C, U29G, G31C
# DNA 1: CAATCTGAATTCCGGTCTCCC
# DNA 2: TGGTGGCTACGACGGGATT
# B30: ACUUGCC (DNA:RNA)
# RNA: B1 RNA with U25A, G27U, U29G, G31C
# DNA 1: CAATCTGAATTCCGGTCTCCC
# DNA 2: TGGTGGCTACGACGGGATT
# B31: UUGCCAC (DNA:RNA)
# RNA: B1 RNA with C26U, U28C, U29C, C30A, G31C
# DNA 1: CAATCTGAATTCCGGTCTCCC
# DNA 2: TGGTGGCTACGACGGGATT
# B32: AGUGCCU (DNA:RNA)
# RNA: B18 RNA with A27U, C28G, G29C, G30C, A31U
# DNA 1: CAATCTGAATTCCGGTCTCCC
# DNA 2: TGGTGGCTACGACGGGATT
# B33: ACUUGCG (DNA:RNA)
# RNA: B1 RNA with U25A, G27U, U29G
# DNA 1: CAATCTGAATTCCGGTCTCCC
# DNA 2: TGGTGGCTACGACGGGATT
# B34: CAGUGCC (DNA:RNA)
# RNA: B1 RNA with U25C, C26A, U29G, G31C
# DNA 1: CAATCTGAATTCCGGTCTCCC
# DNA 2: TGGTGGCTACGACGGGATT
# B35: UCCUGGC (DNA:RNA)
# RNA: B1 RNA with G27C, U29G, C30G, G31C
# DNA 1: CAATCTGAATTCCGGTCTCCC
# DNA 2: TGGTGGCTACGACGGGATT
# B36: CAGUGCG (DNA:RNA)
# RNA: B1 RNA with U25C, C26A, U29G
# DNA 1: CAATCTGAATTCCGGTCTCCC
# DNA 2: TGGTGGCTACGACGGGATT
# B37: UGGCUUG (DNA:RNA)
# RNA: B1 RNA with C26G, U28C, C30U
# DNA 1: CAATCTGAATTCCGGTCTCCC
# DNA 2: TGGTGGCTACGACGGGATT
# Target: T1, RBFOX1 RRM RbFoxmut (Fox-RRM*)
# Assay: EMSA; HiTS-Eq, 1 nM pool, 10 min; buffer printed only for the single-RNA assays: 10 mM Tris pH 7.5, 150 mM NaCl, 3.4 mM EDTA, 0.001% NP-40, 30 C
# Settings: tags: His6 N-terminal (pET28a); label: 5' 32P
# In short: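 A pool of RNA with 7 randomized nucleotides, 5′-radiolabelled and with DNA-annealed flanks, was equilibrated at 1 nM for 10 min in 50 µL with purified RbFox RRM, wild type or mutant, across increasing protein concentrations. Free RNA was separated by 8% native PAGE, excised, reverse-transcribed, barcoded by PCR and sequenced. Relative association constants were obtained from read-count changes of each RNA species versus the control reaction and normalised to the cognate motif.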
row,Binder,binding signal
1,B1,0.218 KA relative to UGCAUGU
2,B2,0.0767 KA relative to UGCAUGU
3,B3,0.074 KA relative to UGCAUGU
4,B4,0.0809 KA relative to UGCAUGU
5,B5,0.135 KA relative to UGCAUGU
6,B6,0.257 KA relative to UGCAUGU
7,B7,0.141 KA relative to UGCAUGU
8,B8,0.108 KA relative to UGCAUGU
9,B9,0.263 KA relative to UGCAUGU
10,B10,0.106 KA relative to UGCAUGU
11,B11,1.27 KA relative to UGCAUGU
12,B12,0.155 KA relative to UGCAUGU
13,B13,0.359 KA relative to UGCAUGU
14,B14,0.296 KA relative to UGCAUGU
15,B15,0.298 KA relative to UGCAUGU
16,B16,0.377 KA relative to UGCAUGU
17,B17,0.374 KA relative to UGCAUGU
18,B18,0.0873 KA relative to UGCAUGU
19,B19,0.0894 KA relative to UGCAUGU

row,Binder,binding signal
1,B20,0.121 KA relative to UGCAUGU
2,B21,0.0634 KA relative to UGCAUGU
3,B22,0.17 KA relative to UGCAUGU
4,B23,0.114 KA relative to UGCAUGU
5,B24,0.112 KA relative to UGCAUGU
6,B25,0.0682 KA relative to UGCAUGU
7,B26,0.22 KA relative to UGCAUGU
8,B27,0.119 KA relative to UGCAUGU
9,B28,0.46 KA relative to UGCAUGU
10,B29,0.264 KA relative to UGCAUGU
11,B30,0.372 KA relative to UGCAUGU
12,B31,0.0642 KA relative to UGCAUGU
13,B32,0.0968 KA relative to UGCAUGU
14,B33,0.156 KA relative to UGCAUGU
15,B34,0.402 KA relative to UGCAUGU
16,B35,0.128 KA relative to UGCAUGU
17,B36,0.148 KA relative to UGCAUGU
18,B37,0.92 KA relative to UGCAUGU
